Cycloheximide cs = counter-screen hit for Shiga toxin inhibitors, cycloheximide; cell reporter, cycloheximide protein synthesis inhibition counterscreen; 300,000 tested, 12% active; max response, %; in the data active = max response mostly above about 13%, no sharp cut-off; inactive = mostly below about 14%; note: read at 38.3 µM for the half of the compounds with a filed dose
Shiga inhibitor = inhibitors of Shiga toxin in Vero cells; Vero cells, Shiga toxin protein synthesis inhibition reporter; inhibition, % at 38.7 µM; 290,000 tested, 9.2% active; AID 2315; in the data active = inhibition mostly above about 28%, no sharp cut-off; inactive = mostly below about 43%
NS1 inh = blocks influenza NS1 protein function; 270,000 tested, 0.4% active; AID 2326; Potency, µM (series often up to 46.1 µM); note: actives are rising curves; nearly all actives have a fitted effect of over 50% in size
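Growth recovery, yeast-based: influenza A NS1 expressed in S. cerevisiae causes slow growth, and suppressors are detected by OD600. The parent strain without NS1 is used as positive control.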
Pf growth 48h = P. falciparum growth inhibition at 48 hours (one generation). P. falciparum luciferase growth in erythrocytes, 48 h. Potency, µM (doses to about 28.7 µM), hits mostly inhibitors. 310,000 tested, 5.9% active; active = well fitted inhibition curve with a large enough effect; inconclusive = small, poorly fitted or top-dose-only effect, or another doubt; inactive = no such curve, though single readings can be large or run the other way
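Erythrocytes infected with P. falciparum carrying an integrated firefly luciferase reporter (2% hematocrit, 0.1% parasitemia final) were exposed to compounds in RPMI 1640 with 0.5% Albumax at 37 C, 5% CO2. Growth inhibition was scored as reduced luminescence.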
Pf growth 96h = P. falciparum growth inhibition at 96 hours. P. falciparum luciferase reporter growth, 96 h. 320,000 tested, 6.9% active. Potency, µM (doses to about 28.7 µM), actives largely listed as inhibitors; active = well fitted inhibition curve with a large enough effect; inconclusive = small, poorly fitted or top-dose-only effect, or another doubt; inactive = no such curve, though single readings can be large or run the other way
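Compounds incubated with erythrocytes infected by luciferase-expressing P. falciparum (2% hematocrit, 0.05% parasitemia final) for 96 hours, 37 C in 5% CO2. Growth inhibition scored as decreased luciferase luminescence.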
SARS PLpro yeast = inhibitors of SARS-CoV papain-like protease in yeast | Potency, µM (doses to about 32.9 µM), most hits filed as activators | 330,000 tested, 0.19% active | AID 485353 | S. cerevisiae expressing SARS-CoV PLpro, growth rescue; note: nearly all actives have a fitted effect of over 55% in size
A number is an active result; - = inactive; ? = inconclusive; . = no result given; [ ] = dose if it differs, or a comment. Most compounds without a hit are left out; they make up all but 21% or so of the library. Unless noted, calls come from the whole dose curve.

SMILES	Cycloheximide cs	Shiga inhibitor	NS1 inh	Pf growth 48h	Pf growth 96h	SARS PLpro yeast
CCC1=C(OC(=O)N(CC)CC)N2C(=O)OC(=NCCc3c[nH]c4ccccc34)[C@]2(C)[C@H]2C1=CC[C@H]1C(=O)NC(=O)[C@H]12	-	-	-	11.7µM	?	-
COc1ccc(C(=O)NCc2ccc3[nH]c(C)cc3c2)cc1OC	-	-	.	-	?	-
CSCCC(C(=O)OC1CCOC1=O)N1C(=O)c2ccccc2C1=O (configuration not stated)	-	-	.	-	-	-
COc1ccc(CSC(=N)N)cc1[N+](=O)[O-]	-	-	-	.	-	-
Cc1cccc(NC(=O)c2cc(-c3cc(C)c(C)cc3O)n[nH]2)c1	28.3	43.2	-	.	?	-
COc1ccc(CC(=O)NNc2ncnc3c2cnn3-c2ccc(C)cc2)cc1OC	15.3	-	-	-	-	-
CN(Cc1ccccc1)c1nc2c(c(=O)[nH]c(=O)n2C)n1CCCc1ccccc1	27.5	-	-	?	-	-
O=C(CCC1CCCN(C(=O)c2ccoc2)C1)NCc1ccc(F)c(F)c1 (configuration not stated)	-	-	-	-	-	-
CCCNC(=O)c1ccc(COc2ccc(C(C)(C)C)cc2)o1	39.8	94.1	-	?	-	-
N#CC1=C(N)OC2=C(C(=O)CCC2)C1CCc1ccccc1 (configuration not stated)	-	-	-	.	.	-
C/C=C/c1ccc(OCC(=O)N(CCOC)c2c(N)n(CCCC)c(=O)[nH]c2=O)c(OC)c1	.	.	.	-	?	-
O=[N+]([O-])c1cccc(/C=N/Nc2nc(N3CCOCC3)nc(N3CCOCC3)n2)c1	-	-	-	-	-	-
O=C(N/N=C/c1cccs1)C(=O)N1CCCC1	28	-	-	-	-	-
CC(=O)Nc1ccccc1-c1ccc(C)o1	16	-	-	-	-	-
N/C(Cc1cccs1)=N\OC(=O)COc1ccc(Br)cc1	30.2	-	-	-	.	-
COc1ccc(NC(=O)CNS(=O)(=O)c2cccs2)cc1	-	-	-	-	-	-
c1ccc(CCNc2nc3ccccc3s2)cc1	67	85	-	.	-	-
O=C(COC(=O)c1ccc(O)cc1O)N=c1sccn1Cc1ccccc1Cl	.	.	.	?	?	-
COCCCNC(=O)Cn1nnc(-c2ccc(NC(=O)c3ccccc3OC)cc2)n1	-	-	-	?	?	-
CCOc1ccccc1NC(=O)CSc1nnc(CNC(=O)c2ccccc2F)o1	-	-	-	-	?	-
O=C(Nc1ccncc1)OCc1ccccc1	-	.	-	?	-	-
COc1ccc(N=C(N)SCc2ccccn2)cc1	31.0	46.1	-	-	?	-
O=c1cc(CN2CCN(c3ccccc3)CC2)c2c(ccc3ccccc32)o1	-	-	-	13µM	10µM	-
CCOC(=O)C(Nc1ccc2ccccc2c1)C(=O)OCC	74	80	.	?	?	-
N/C(=N\OC(=O)CCCc1ccccc1)c1cccnc1	21	40	-	-	-	-
SMILES	Cycloheximide cs	Shiga inhibitor	NS1 inh	Pf growth 48h	Pf growth 96h	SARS PLpro yeast
COc1ccc(-c2coc3cc(O)cc(O)c3c2=O)cc1	49.8	93.5	-	-	-	-
Oc1c(C(c2ccccc2Cl)N2CCCC2)ccc2cccnc12 (configuration not stated)	-	-	-	-[1.15 µM]	?	-
Cc1ccc2nc(N3CCN(C=O)CC3)nc(-c3ccccc3)c2c1	-	-	-	?	?	-
O=C(NC1CCCC1)C(c1ccncc1)N(C(=O)c1ccco1)c1ccc(Cl)cc1 (configuration not stated)	-	-	-	-	?	-
COc1cc(CCC(=O)OCC(=O)Nc2ccccc2C#N)cc(OC)c1OC	-	-	.	-	-	-
N#C/C(=C(/O)CCl)c1nc(-c2ccccc2)cs1	21	52	-	-	-	-
COC(=O)c1ccc(/C=N/NC(=S)NCCN2CCOCC2)cc1	-	-	.	?	?	-
CCN(CC)S(=O)(=O)c1ccc(=O)[nH]c1	-	-	.	-	-	-
COc1cccc(-c2noc(CCCC(=O)NC3CCCC3)n2)c1	14.8	-	-	-	2.33µM	-
Cc1cccc(NC(=S)NNC(=O)c2ccc3c(c2)OCO3)c1	116	49	-	-	-	-
O=C(N1CCOCC1)N(CCN1CCOCC1)Cc1cccc(Cl)c1	-	-	-	-	.	.
CCOC(=O)C1=NN(c2ccc(Cl)cc2)C(=O)C1	57.0	121.1	-	-	-	-
Nc1cc(=O)[nH]c(SCC(=O)Nc2ccc(N3CCCCC3)cc2)n1	.	.	.	.	.	-
CC(C)(C)NC(=O)CN(C(=O)CCC(=O)Nc1nccs1)c1ccc(F)cc1	-	-	?	-	-	-
CCCN1Cc2cccc(C(=O)NC(CC(=O)OCC)c3ccc(C)cc3)c2C1=O (configuration not stated)	-	-	.	?	-	-
Nc1c(S(=O)(=O)O)cc(Nc2ccc(Cl)cc2)c2c1C(=O)c1ccccc1C2=O	-	-	.	.	.	.
COc1ccc(CCCNC(=O)C2CCC(=O)N(CCc3cccc(F)c3)C2)cc1 (configuration not stated)	-	-	-	-	4.1µM	-
CC(C)c1ccc(-n2nc3ccc(N)cc3n2)cc1	68.3	77.1	-	-	?	-
FC(F)(F)c1nc(SCc2ccc(Cl)cc2Cl)n[nH]1	20.3	-	-	-	-	-
CN1CCN(C(c2cccs2)c2nnnn2Cc2ccc(F)cc2)CC1 (configuration not stated)	-	-	-	-	-	-
